Laboratory results published in PubChem BioAssay AID1259374 (The Scripps Research Institute Molecular Screening Center, 2018).
Several values for one entry are separate records, joined by “and”; a condition that tells them apart may be missing. Equal entries are not always repeated. Hit rate of the full screen: of about 650,000 compounds, about 5,900 (0.91%) were called active. This is one part of a sample in which actives are shown more often than they occur. Cut-off read from the data, not from the text of the source: active = inhibition above about 50%; inactive = the rest.

Target: Microphthalmia-associated transcription factor (Homo sapiens) (UniProt O75030)
Sequence (O75030 whole entry, looked up): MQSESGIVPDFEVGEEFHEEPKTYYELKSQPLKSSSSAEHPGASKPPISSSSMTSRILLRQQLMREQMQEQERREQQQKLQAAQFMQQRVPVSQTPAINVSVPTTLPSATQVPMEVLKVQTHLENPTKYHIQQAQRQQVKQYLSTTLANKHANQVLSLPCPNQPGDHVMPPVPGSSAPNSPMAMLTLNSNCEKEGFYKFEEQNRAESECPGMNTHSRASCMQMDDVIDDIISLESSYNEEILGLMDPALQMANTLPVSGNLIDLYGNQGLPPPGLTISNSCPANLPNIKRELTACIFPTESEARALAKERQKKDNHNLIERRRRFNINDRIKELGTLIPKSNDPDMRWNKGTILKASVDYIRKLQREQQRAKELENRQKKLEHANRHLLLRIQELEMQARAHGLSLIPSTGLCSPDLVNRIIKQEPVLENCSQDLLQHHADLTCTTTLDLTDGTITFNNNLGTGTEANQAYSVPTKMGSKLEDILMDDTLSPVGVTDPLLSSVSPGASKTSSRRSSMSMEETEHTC
Experiment: MITF inhibitors, primary screen, biochemical, AlphaScreen, human (AID 1259374);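 note: 0% = vehicle wells with protein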
Settings: AlphaScreen MITF homodimerization, bead proximity signal; at 2.6 µM; hits give high values

Structure (SMILES) | inhibition
NC(=O)c1ccccc1NC(=O)CCl | 0.34% (inactive)
CC(C)(C)NCCOCCOc1ccc(I)cc1 | 40.6% (inactive)
O=C(CN1CCCCCC1)N/N=C/c1ccc(Cl)cc1 | 20% (inactive)
CNc1ccccc1C(=O)OCc1ccc([N+](=O)[O-])cc1Cl | 12.5% (inactive)
Cn1ccnc1SCc1cc(=O)c(OC(=O)c2ccccc2I)co1 | -3.29% (inactive)
O=CN1CCN(Cc2ccccc2Cl)CC1 | 3.26% (inactive)
COc1ccccc1/C=C(/C#N)c1nc2ccccc2[nH]1 | 11.1% (inactive)
COc1ccc(-c2cc(C(=O)OCC(=O)/C(C#N)=C(\C)N)c3ccccc3n2)cc1 | 7.78% (inactive)
Cc1ccc(N2C(=O)c3ccc(C(=O)NN4C(=O)c5ccccc5C4=O)cc3C2=O)cc1C | 9.89% (inactive)
CC(=O)Nc1cccc(NC(=O)CSc2nc(C(C)(C)C)nc3ccccc23)c1 | 16.8% (inactive)
COc1cc(CN2CCC(O)CC2)cc(OC)c1OC | 20.4% (inactive)
O=C(c1cccs1)N1CCC(N2CCN(Cc3ccccc3)CC2)CC1 | 76.7% (active)
Cc1ccc(Nc2nc3nonc3nc2N2CCN(C(=O)c3ccccc3)CC2)cc1Cl | 2.8% (inactive)
NC(=O)c1ccccc1NC(=O)CNCc1ccco1 | -15.5% (inactive)
C[C@@H](c1ccccc1)N1C(=O)[C@H]2[C@H]3[C@H](O)C=CC(=O)[C@@H]3CC[C@H]2C1=O | 17.6% (inactive)
CC(=O)Oc1ccccc1C(=O)Nc1ccc(Cl)c(Cl)c1 | 0.46% (inactive)
CCOC(=O)c1cc2cccnc2nc1C | 12.4% (inactive)
COc1ccc2c(c1)CC(C(=O)Nc1ccc(-c3cn[nH]c3)cc1OCCN(C)C)CO2 (stereo not given) | 3.86% (inactive)
Cc1nnc(SCC(=O)N2c3ccccc3Sc3ccccc32)nc1C | -1.53% (inactive)
C/C(N)=C(/C#N)C(=O)CSc1cccc[n+]1[O-] | -1.32% (inactive)
Cc1cc(NC(=O)CNCCCN(C)C)no1 | 64.8% (active)
Cc1ccc(-c2c(C(=O)Nc3cccc(O)c3)oc(=O)c3ccccc23)cc1 | 26.8% (inactive)
O=C(Oc1cccc(OC(=O)c2ccccc2)c1)c1ccccc1 | -0.91% (inactive)
Oc1c(C(c2cccnc2)N2CCOCC2)ccc2cccnc12 (stereo not given) | 73.7% (active)

Structure (SMILES) | inhibition
O=C(Nc1cccc(-c2nc3cccnc3s2)c1)C(F)(F)F | -3.61% (inactive)
Clc1ccccc1/C=N/Nc1nccnc1Cl | -4.68% (inactive)
CCN(CC)CCN1CCN(c2ncc(-c3ccccc3)n3ccnc23)CC1 | 8.61% (inactive)
NC(=O)COC(=O)/C=C/c1ccc(I)o1 | 52.1% (active)
Cc1ccc(C(C)C)c(OCc2n[nH]c(=S)n2C)c1 | 2.35% (inactive)
CCN(CC)CCN(CC)Cc1c(F)cccc1F | 6.2% (inactive)
CC1=C(C(=O)OC2CCCC2)C(c2ccc(C)o2)C2=C(CCCC2=O)N1 (stereo not given) | 2.33% (inactive)
COc1ccc(C2=NNc3cccc4c(OC)ccc2c34)cc1OC | 51.8% (active)
COc1cc(CN2CCC(N3CCC(C(=O)NCC4CCCO4)CC3)CC2)cc(OC)c1 (stereo not given) | 6.5% (inactive)
CC[C@@H]1NC(=O)[C@H]2CN(C(=O)c3cccs3)CCN2C1=O | 14.5% (inactive)
COc1cccc2c1OC1(CCN(C(=O)Cc3cccs3)CC1)OC2 | 0.59% (inactive)
CCCCN(CC)C(=O)c1c[nH]c2ccc(S(=O)(=O)N(C)c3ccc(CC)cc3)cc2c1=O | 1.47% (inactive)
O=C(OCCN1CCOCC1)C1(c2ccccc2)CCCCC1 | 3.29% (inactive) and -3.71% (inactive)
Cc1noc(C)c1S(=O)(=O)N1CCN(Cc2nc3ccccc3n2C)CC1 | 8.13% (inactive)
CN(C)/N=C/C=C1\CCC/C(=C\c2ccc([N+](=O)[O-])cc2)C1=O | -2.41% (inactive)
O=C(CN1CCN(C(=O)Nc2c(F)cccc2F)CC1)c1ccco1 | 39.7% (inactive)
Cc1ccccc1NC(=O)C(=O)N1CCCCC1 | -9.16% (inactive)
COc1cc(N2CCOCC2)ccc1Nc1cc(Nc2ccccc2-n2cccn2)c(C(F)(F)F)cn1 | 57.2% (active)
COC(=O)c1sc(NC(=O)c2ccccc2C)c(C#N)c1C | 58.6% (active)
COc1cc(/C=N/n2c(-c3ccncc3)n[nH]c2=S)cc(OC)c1OC(C)=O | 6.48% (inactive)
Cc1cc(C(C)(C)C)ccc1OCCN1CCNCC1 | 52.3% (active)
CCOC(=O)C1CCN(C(=O)c2ccc(N3CC4CC(C3)c3cccc(=O)n3C4)c(NC(=O)c3cccnc3)c2)CC1 (stereo not given) | -0.93% (inactive)
Cc1cccc(N2CC(O)=C(c3nc4ccccc4c(=O)[nH]3)C2=N)c1C | -2.19% (inactive)
CC1CCC2C(=O)N(c3cccc(Cl)c3)C(=O)C2C1 (stereo not given) | 8.52% (inactive)

Structure (SMILES) | inhibition
O=C(CCc1nnc(-c2ccccc2)o1)NC1(c2ccccc2)CC1 | -2.49% (inactive)
Cc1nn(C)c(C)c1-c1cc(C(=O)NCCO)ccn1 | 8.26% (inactive)
CCCCC(=O)Nc1nc(-c2ccc(I)cc2)cs1 | -1.42% (inactive)
CCOc1cccc(C2C(C(=O)OCCOc3ccccc3)=C(C)NC3=C2C(=O)CCC3)c1 (stereo not given) | 59.2% (active)
Cc1ccc(C2=NN3C(=N)/C(=C/c4ccc(-c5ccc(C(=O)O)cc5)o4)C(=O)N=C3S2)cc1 | 3.4% (inactive)
CC1CN(C(=O)COC(=O)/C=C/c2ccco2)CC(C)O1 (stereo not given) | 16.4% (inactive)
Cc1cccc(Nc2nc(=O)[nH]nc2C)c1 | 13.2% (inactive)
CC(C)n1cnc2c(NCc3ccccc3)nc(Nc3ccncn3)nc21 | 10% (inactive)
COc1ccccc1NC(=O)Cn1cnc2sc(C(=O)O)c(C)c2c1=O | -5% (inactive)
COCCNC(=O)c1ccc(-c2cccc(OC)c2)nc1NCC1CC1 | -12.1% (inactive)
COc1cccc(/C=C(\C#N)c2nc3ccccc3[nH]2)c1OCc1ccc(Cl)cc1Cl | 52.7% (active)
COc1ccc(CN2CCN(CCCc3ccccc3)C(CCO)C2)cc1O (stereo not given) | 7.3% (inactive)
CCN(CC)c1ccc(NC(=O)CCc2nnc3ccc(N4CCCCC4)nn23)c(C)c1 | 15.7% (inactive)
Nc1nccc(-c2ccc3nc(C4COc5ccc(Br)cc5C4)[nH]c3c2)n1 (stereo not given) | 8.16% (inactive)
CC(=O)N(C)c1ccc(NC(=O)COc2cc(C)ccc2C)cc1 | -10.1% (inactive)
CSc1ccc(CN2CCN(S(=O)(=O)c3ccc([N+](=O)[O-])cc3)CC2)cc1 | 53.2% (active)
COc1cccc(CN2CCN(Cc3ccc(C(F)(F)F)cc3)CC2)c1OC | 77.8% (active)
COc1ccc(CNc2ccc3ncc(-c4cccc(O)c4)n3n2)cc1 | -19% (inactive)
CCNCc1ccc(OCC(=O)Nc2ccc(OC)cc2)c(OC)c1 | -12.6% (inactive)
NS(=O)(=O)c1ccc2nc(NC(=O)COc3ccccc3)sc2c1 | 5.22% (inactive)
c1cncc(CCNc2ccc3ncc(-c4cccc5ccccc45)n3n2)c1 | -3.61% (inactive)
O=C(N/N=C/c1ccc([N+](=O)[O-])cc1)c1cccc(I)c1 | 10.1% (inactive)
NS(=O)(=O)c1ccc(O)c2ccccc12 | 13.7% (inactive)
O=C(CSc1ncnc2nc[nH]c12)c1ccc(O)c(O)c1 | 82.1% (active)

Structure (SMILES) | inhibition
COc1ccc(CN2CCN(S(=O)(=O)c3cc(Br)c(Br)s3)CC2)c(OC)c1OC | 19.2% (inactive)
Cc1c(C(=O)C(=O)N2CCCC2)c2ccccc2n1C | -1.62% (inactive)
O=C(Nc1cncc(-c2ccncc2)c1)C1COc2ccccc2O1 (stereo not given) | 17.1% (inactive)
CCOC(=O)C1CCCN(c2c(OCC)c(=O)c2=O)C1 (stereo not given) | -5.33% (inactive)
CCC(C)c1ccccc1NC(=O)C(C)Cl (stereo not given) | -5.29% (inactive)
Cc1nc2sc(C(c3ccco3)N3CCC4(CC3)OCCO4)c(O)n2n1 (stereo not given) | 13.4% (inactive)
COc1cccc(/C=N\NC(=O)CN2CCN(C)CC2)c1 | -8.3% (inactive)
Cc1ccc2[nH]c3nc(N/N=C/c4ccc(N(C)C)cc4)nnc3c2c1 | 15.6% (inactive)
Cc1cccc(NC(=O)c2sc3nc4c(cc3c2N)CCC4)c1C | 21.2% (inactive)
Cc1ccc(-c2noc(CN(C(C)C)S(=O)(=O)c3ccc(F)cc3)n2)cc1 | -1.65% (inactive)
CCNc1nc(NCC)nc(C(=O)O)n1 | 55.1% (active)
CC(C)c1c(O)nc(SCC(=O)NC(C)(C)C)[nH]c1=O | 9.94% (inactive)
CC(=O)c1cccc(N2C(=O)c3cccnc3C2=O)c1 | 50.6% (active)
O=c1c2ccccc2nc(/C=C\c2ccc(F)c(F)c2)n1-c1ccc(Cl)cc1[N+](=O)[O-] | 1.53% (inactive)
c1ccc(CN2CCC(Nc3nc(NCc4ccc5c(c4)OCO5)nc4c3ncn4C3CCCCC3)CC2)cc1 | 16.3% (inactive)
O=C(Nc1ccccc1)C(Cc1ccccc1)N1C(=O)c2ccccc2C1=O (stereo not given) | 3.18% (inactive)
O=C(CSc1cccc[n+]1[O-])Nc1nc2ccccc2s1 | 14.6% (inactive)
COc1cccc(NC(=O)C2CCN(S(=O)(=O)c3ccc4c(c3)oc(=O)n4C)CC2)c1 | -1.03% (inactive)
CC(=O)Nc1ccc(C(=O)N/N=C/c2cccc(C)n2)cc1 | 9.97% (inactive)
Cc1nc(CSc2ccc(-c3ccco3)nn2)cs1 | 5.98% (inactive)
O=C(O)CCCCC1SCC2NC(=O)NC21O (stereo not given) | 115% (active)
CC1CCc2sc(NC(=O)c3ccccc3[N+](=O)[O-])c(C#N)c2C1 (stereo not given) | 11.5% (inactive)
O=C(c1ccccc1F)N1CCN(C2CCCC2)CC1 | 29.8% (inactive)
